Data as given in PubChem BioAssay (NCATS).
Values joined by “and” are separate entries in the source; they are usually repeats but may differ in a detail not shown here. Equal entries are not always repeated. Results filed as inconclusive are left out. Where a call stands in place of a potency, no number is given. Active and inactive are the calls of the source. Unless noted, calls follow the shape of the full dose curve.

Experiments:
[1] = target: Bile acid receptor (Homo sapiens) (UniProt Q96RI1); assay: qHTS assay for small molecule agonists of farnesoid X receptor signaling (AID 588527); details: HEK293T FXR-UAS-bla, beta-lactamase ratio, 16 h; stronger effect = higher value
How it was run: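 Agonist-mode beta-lactamase reporter in GeneBLAzer FXR-UAS-bla HEK293T cells, titration up to 92 uM, 16 h exposure at 37 C, CCF4 fluorescence. Response scaled to DMSO (0%) and 100 uM chenodeoxycholic acid (100%), then Hill-fitted for EC50 and efficacy.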

[2] = target: Peroxisome proliferator-activated receptor delta (Homo sapiens) (UniProt Q03181); assay: qHTS assay for small molecule agonists of peroxisome proliferator-activated receptor delta signaling (AID 588534)
How it was run: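 Agonist-mode qHTS; reporter cells, 5 hrs 37 C pre-incubation; compound titration, 18 hrs 37 C; CCF4 dye, 2 hrs RT; fluorescence read. EC50/efficacy via Hill fit.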

[3] = Primary qHTS for Huh7 cytotoxicity: counterscreen for inhibitors of MERS-S pseudotyped particle cell entry (AID 1479147); details: outcome: dose series up to 57.1 µM unless noted
[4] = Primary qHTS for inhibitors of MERS-S pseudo-typed particle cell entry (AID 1479149); details: outcome: dose series up to 57.1 µM unless noted; also: nearly all actives have a fitted effect of over 60% in size
[5] = Primary qHTS for Vero E6 cytotoxicity: counterscreen for inhibitors of SARS-S pseudo-typed particle cell entry (AID 1479150); details: outcome: dose series up to 57.1 µM unless noted
[6] = Cytotoxicity counterscreen for inhibitors of SARS-CoV-2 cell entry (AID 1645845); details: outcome: dose series up to 57.1 µM unless noted; also: nearly all actives have a fitted effect of over 50% in size
How it was run: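 Counterscreen run in the same HEK293-ACE2 line as the pseudotyped-particle entry assay, without particles. Viability after 48 h at 37 C was read as ATP luminescence, scaled between cell-containing and cell-free wells.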

[7] = Primary qHTS to identify inhibitors of SARS-CoV-2 cell entry (AID 1645846); details: SARS-CoV-2 pseudovirus cell entry assay, luminescence; activity change, negative = inhibition: at 57.1 µM (top of the series) unless noted; also: nearly all actives have a fitted effect of over 45% in size
How it was run: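 Using luciferase-reporting pseudoviruses carrying Wuhan-Hu-1 spike, the screen tracks entry into stably ACE2-expressing cells over 48 hr. Activity is expressed relative to spike particles versus particles lacking any fusion protein.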

[8] = target: Glutathione peroxidase 1 (Homo sapiens) (UniProt P07203); assay: Primary qHTS Assay for Inhibitors of Recombinant Selenoprotein Glutathione Peroxidase 1 (GPX1) (AID 1845191; active = well fitted curve in the direction sought with a large enough effect; an effect the other way counts as inactive or inconclusive; also: nearly all actives have a fitted effect of over 65% in size)
How it was run: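 GR-coupled readout: NADPH consumption tracked by fluorescence, ex 340/em 450 nm, at t=0 and after 15 min at RT. Final mix 10 nM GPX1, 1 mM GSH, 0.5 mM CHP, 0.5 mM NADPH, 100 nM GR, 0.01% BSA, following 30 min enzyme–compound preincubation.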

[9] = target: Phospholipid hydroperoxide glutathione peroxidase GPX4 (Homo sapiens) (UniProt P36969); assay: Primary qHTS Assay for Inhibitors of Recombinant Selenoprotein Glutathione Peroxidase 4 (GPX4) (AID 1845192; active = well fitted curve in the direction sought with a large enough effect; an effect the other way counts as inactive or inconclusive; also: nearly all actives have a fitted effect of over 65% in size)
How it was run: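 Steps: GPX4 plus compound, 30 min RT; add GR/GSH/NADPH master mix; start with cumene hydroperoxide; read 340/450 nm fluorescence at 0 and 15 min. Finals were 200 nM GPX4, 1 mM GSH, 0.5 mM CHP, 0.5 mM NADPH, 100 nM GR.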

[10] = KB-8-5-11 P-gp reporter qHTS against the NCATS DSHEA and TCM libraries (AID 1919977; active = well fitted curve in the direction sought with a large enough effect; an effect the other way counts as inactive or inconclusive)
How it was run: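 Viability of drug-resistant KB-8-5-11 cells is measured by CellTiter-Glo luminescence following roughly 72 h treatment at 37C. Substances were titrated, with bortezomib as intraplate control.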

[11] = Confirmatory qHTS for VERO E6 Cytotoxicity Assay: Counterscreen for SARS-CoV-2 CPE Assay (AID 1508605); also: nearly all actives have a fitted effect of over 60% in size
[12] = Confirmatory qHTS to identify inhibitors of SARS-CoV-2 cell entry (AID 1645844); also: potency is read from the fitted curve at half-maximal effect; nearly all actives have a fitted effect of over 45% in size
How it was run: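 HEK293-ACE2, overnight seeding; cpd 1 h, 37C/5% CO2; + SARS-CoV-2-S MLV PP (Wuhan-Hu-1, ΔC19); 48 h; Bright-Glo luminescence. Data normalised to S PP and bald PP wells.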

[13] = target: Cytochrome P450 2C19 (Homo sapiens) (UniProt P33261); assay: qHTS Assay for Inhibitors and Substrates of Cytochrome P450 2C19 (AID 899; active = well fitted curve in the direction sought with a large enough effect; an effect the other way counts as inactive or inconclusive; also: nearly all actives have a fitted effect of over 60% in size)
How it was run: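 Luminescent read-out of luciferin formed from Luciferin-H EGE (10uM, equal to KM). Enzyme 5nM in 50mM KPO4; compound added, 10 min at 37C, then NADPH regenerating system for 60 min at 37C. Full inhibition defined by 57uM ketoconazole.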

Chain of Bile acid receptor (Homo sapiens) (Q96RI1 whole entry, looked up): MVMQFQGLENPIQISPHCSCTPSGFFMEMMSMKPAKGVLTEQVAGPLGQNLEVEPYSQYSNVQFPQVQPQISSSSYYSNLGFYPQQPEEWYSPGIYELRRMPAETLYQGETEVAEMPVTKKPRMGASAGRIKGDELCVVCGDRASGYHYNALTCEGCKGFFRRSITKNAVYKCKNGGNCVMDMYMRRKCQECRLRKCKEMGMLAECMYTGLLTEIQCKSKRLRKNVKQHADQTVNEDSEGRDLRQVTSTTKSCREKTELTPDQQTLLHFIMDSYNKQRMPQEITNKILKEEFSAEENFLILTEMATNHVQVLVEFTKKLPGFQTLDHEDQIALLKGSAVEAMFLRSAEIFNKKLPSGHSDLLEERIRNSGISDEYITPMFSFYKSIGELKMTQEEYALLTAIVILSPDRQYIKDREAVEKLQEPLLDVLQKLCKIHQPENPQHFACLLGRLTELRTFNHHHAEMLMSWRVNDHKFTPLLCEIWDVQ
Chain of Peroxisome proliferator-activated receptor delta (Homo sapiens) (Q03181 whole entry, looked up): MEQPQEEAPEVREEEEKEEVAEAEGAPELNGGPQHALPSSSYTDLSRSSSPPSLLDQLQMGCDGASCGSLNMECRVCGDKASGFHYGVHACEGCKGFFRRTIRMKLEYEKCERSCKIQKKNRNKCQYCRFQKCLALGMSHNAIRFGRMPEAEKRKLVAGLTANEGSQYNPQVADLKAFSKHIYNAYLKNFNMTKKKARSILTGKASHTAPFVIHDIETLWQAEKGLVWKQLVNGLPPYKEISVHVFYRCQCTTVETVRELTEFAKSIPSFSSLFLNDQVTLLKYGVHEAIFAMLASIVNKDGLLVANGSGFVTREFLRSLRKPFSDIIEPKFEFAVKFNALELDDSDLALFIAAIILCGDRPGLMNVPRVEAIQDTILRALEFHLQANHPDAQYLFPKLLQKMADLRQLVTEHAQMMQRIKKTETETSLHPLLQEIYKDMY
Chain of Glutathione peroxidase 1 (Homo sapiens) (P07203 whole entry, looked up): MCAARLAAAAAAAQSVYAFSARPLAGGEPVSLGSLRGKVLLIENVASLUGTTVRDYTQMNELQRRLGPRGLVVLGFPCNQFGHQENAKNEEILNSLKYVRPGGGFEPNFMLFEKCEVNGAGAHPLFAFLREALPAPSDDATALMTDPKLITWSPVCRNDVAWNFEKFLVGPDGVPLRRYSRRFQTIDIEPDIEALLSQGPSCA
Chain of Phospholipid hydroperoxide glutathione peroxidase GPX4 (Homo sapiens) (P36969 whole entry, looked up): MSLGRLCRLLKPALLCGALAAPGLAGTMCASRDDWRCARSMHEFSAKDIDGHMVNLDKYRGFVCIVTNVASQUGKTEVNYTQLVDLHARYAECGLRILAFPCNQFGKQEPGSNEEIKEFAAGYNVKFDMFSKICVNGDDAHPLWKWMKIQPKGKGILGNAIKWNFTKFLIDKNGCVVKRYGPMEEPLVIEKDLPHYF
Chain of Cytochrome P450 2C19 (Homo sapiens) (P33261 whole entry, looked up): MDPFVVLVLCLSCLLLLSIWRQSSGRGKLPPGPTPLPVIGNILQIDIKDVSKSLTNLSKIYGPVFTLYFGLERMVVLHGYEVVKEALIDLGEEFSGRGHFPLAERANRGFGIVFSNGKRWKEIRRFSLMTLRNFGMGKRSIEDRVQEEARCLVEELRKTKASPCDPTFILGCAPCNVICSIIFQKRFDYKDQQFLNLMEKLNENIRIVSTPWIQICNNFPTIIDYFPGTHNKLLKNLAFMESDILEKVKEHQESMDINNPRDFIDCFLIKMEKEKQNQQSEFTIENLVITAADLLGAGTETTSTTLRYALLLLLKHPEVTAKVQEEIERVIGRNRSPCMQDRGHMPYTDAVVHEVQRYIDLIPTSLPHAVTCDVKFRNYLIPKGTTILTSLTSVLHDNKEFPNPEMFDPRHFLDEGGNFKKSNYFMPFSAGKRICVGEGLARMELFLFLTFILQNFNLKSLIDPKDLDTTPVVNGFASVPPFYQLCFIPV

Which activation [1] does the source give for O=S(=O)(O)c1ccccc1 here?
The activation was 0.473% (inactive).

What about the outcome [2] of the same compound?
Its outcome is “inactive”.

And the Potency [3]?
Its Potency is “inactive”.

What about the Potency [4] of the same compound?
The Potency was “inactive”.

What about the Potency [5] of the same compound?
Its Potency is “inactive”.

And the Potency [6]?
Its Potency is “inactive”.

What about the activity change, negative = inhibition [7] of the same compound?
Its activity change, negative = inhibition is -15.3%.

Which results are given for C=C[C@H]1CN2CC[C@H]1C[C@@H]2[C@@H](OC(=O)OCC)c1ccnc2ccc(OC)cc12?
Potency [3]: inactive; Potency [4]: inactive; Potency [5]: inactive; Potency [6]: inactive; Potency [8]: inactive; Potency [9]: inactive

For OCC=Cc1ccccc1, which Potency [3] is on record?
The Potency was “inactive”.

And the Potency [4]?
The Potency was “inactive”.

And the Potency [5]?
The Potency was “inactive”.

And the activity change, negative = inhibition [7]?
The activity change, negative = inhibition was -22.7%.

And the Potency [10]?
Its Potency is “inactive”.

Which results are given for Cc1[nH]cnc1C[C@H]1CCc2c(C)c3ccccc3n2C1=O?
Potency [3]: inactive; Potency [4]: inactive; Potency [5]: inactive; activity change, negative = inhibition [7]: -26.5%

What does the source list for CCOC(=O)N[C@@H]1CC[C@@H]2[C@@H](C1)C[C@H]1C(=O)O[C@H](C)C1[C@H]2/C=C/c1ccc(-c2cccc(F)c2)cn1 (some centres undefined)?
Potency [3]: inactive; Potency [5]: inactive; Potency [11]: inactive; Potency [12]: 7.64 µM (active); Potency [6]: inactive

Which results are given for CC(C)(C)CC(C)(C)c1cc(Cc2cc(C(C)(C)CC(C)(C)C)cc(-n3nc4ccccc4n3)c2O)c(O)c(-n2nc3ccccc3n2)c1?
activity change, negative = cytotoxicity [3]: 1.83% [at 5.34 µM] (inactive); outcome [4]: inactive [at 5.34 µM]; activity change, negative = cytotoxicity [5]: -1.1% [at 5.34 µM] (inactive); activity change, negative = inhibition [7]: -28.1% [at 5.25 µM]

Which Potency [3] does the source give for C=C[C@]1(C)C[C@@H](OC(=O)CSC2C[C@H]3CC[C@@H](C2)N3C)C2(C)[C@H](C)CCC3(CCC(=O)[C@H]32)[C@@H](C)[C@@H]1O (some centres undefined) here?
The Potency was “inactive”.

And the Potency [5]?
The Potency was “inactive”.

Which Potency [3] does the source give for O=NCc1ccc([N+](=O)[O-])o1 here?
The Potency was “inactive”.

What about the Potency [5] of the same compound?
The Potency was “inactive”.

What does the source list for C[N+]1(CC2CC2)CC[C@]23c4c5ccc(O)c4O[C@H]2C(=O)CC[C@@]3(O)[C@H]1C5 (some centres undefined)?
Potency [3]: inactive; Potency [4]: inactive; Potency [5]: inactive; Potency [6]: inactive; Potency [8]: inactive; Potency [9]: inactive

Which activity, negative = inhibition [13] does the source give for Cc1c(O)c(=O)ccn1C here?
The activity, negative = inhibition was 86.4% [at 11.4 µM] (inactive).

And the Potency [3]?
Its Potency is “inactive”.

And the Potency [4]?
Its Potency is “inactive”.

What about the Potency [5] of the same compound?
Its Potency is “inactive”.

What about the Potency [6] of the same compound?
The Potency was “inactive”.

What about the activity change, negative = inhibition [7] of the same compound?
The activity change, negative = inhibition was -14.9% [at 114 µM].

Which activation [1] does the source give for c1ccc2ccccc2c1 here?
Its activation is 2.2% (inactive) and 1.82% (inactive).

What about the outcome [2] of the same compound?
The outcome was “inactive”.

And the Potency [3]?
The Potency was “inactive”.

And the Potency [4]?
The Potency was “inactive”.

And the Potency [5]?
The Potency was “inactive”.

What about the Potency [6] of the same compound?
The Potency was “inactive”.

What about the Potency [7] of the same compound?
The Potency was “inactive”.
